# Reference: PubChem BioAssay (NCI)
# Where “and” joins values, the source holds several entries; their conditions need not be identical. Equal values may be shown once. Compounds without any hit were thinned out: in the full panel of roughly 83,000, 20% have a hit.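 A percent growth of 40 corresponds to 60% growth inhibition; 0 means no net growth; -100 means all cells died. Active threshold: below 10.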 Values without a mark were called inactive. Calls of active or inactive are those of the source.
# Tested on: MDA-MB-468 breast
# Assay: NCI-60 one-dose screen, 48 h (100 = growth as untreated, 0 = no growth, -100 = all killed)
# Conditions: 10 µM unless noted
row,SMILES,growth
1,CCOC(=O)c1ccc(N(CCC(=O)O)C(C)=O)cc1,99.9%
2,O=C1C(SCc2ccccc2)=C(Cl)CN1c1ccc(Cl)cc1,16.3%
3,Cc1sc(N=Nc2ccc(N(C)C)cc2)[n+]([O-])c1C,75.2%
4,Cc1cc(OI)c(C(C)C)cc1-c1cc(C(C)C)c(OI)cc1C,108%
5,CC(C)C1C2=C(NCCN1C(=O)Cc1ccccc1)C(C)(C)N(Cc1ccccc1)C2=O (stereo not given),95.5%
6,O=C(NO)c1ccc(Cn2c(=O)n(CCc3ccccc3)c(=O)c3ccccc32)cc1,40.9%
7,CC1=NN(c2ccc(Cl)cc2)CC1(C)N=O (stereo not given),7.84% (active)
8,C=C(C)[C@H]1CC/C(C)=C/CC[C@]2(C)O[C@H]2CC/C(C=O)=C\C1O (stereo not given in full),126%
9,COc1ccc(-c2cn3c(C(=O)Nc4ccccc4Cl)c(-c4ccccc4)c4c3n2CCCC4)cc1,84.1%
10,FC(F)(F)c1cccc(Nc2ccccc2)c1,92.7%
11,CCCCCCCC(=O)SCC/C=C/[C@@H]1CC(=O)NCc2cccc(n2)CN(Cc2ccc3ccccc3c2)CC(=O)N[C@@H](C(C)C)C(=O)O1,7.6% (active)
12,Cc1nc2n[nH]c(N)c2nc1C,100%
13,O=C(NCc1ccccc1)Nc1ccccc1CNc1nc(Nc2ccc(OCCN3CCCC3)cc2)ncc1Cl,74.5%
14,C=CC(=O)N(C)[C@H]1C[C@H]2OC(C)(C1OC)n1c3ccccc3c3c4c(c5c6ccccc6n2c5c31)C(=O)NC4 (stereo not given in full),-52.4% (active)
15,O=C1CC2C=CCN2C=C1NC(=O)C1CCCCC1 (stereo not given),96.2%
16,CC(C)N1CC(=O)N2CSCC2C1=O (stereo not given),92.6%
17,COc1ccc(S(=O)(=O)Nc2cc(/C=C\c3cc(OC)c(OC)c(OC)c3)cc(OC)c2OC)cc1,19.5%
18,CCN(CC)CCCNCCCNc1cc(OC)cc2cccnc12,-10.4% (active)
19,CC(=O)c1cnc(-c2ccccc2)nc1CBr,49.6%
20,CN(C)CCCn1c2c(c3ccncc3c1=O)C(=O)c1ccccc1-2,-16% (active)

row,SMILES,growth
1,COc1ccc(-c2nn(-c3cccc(Cl)c3)cc2/C=C2\NC(=S)N(c3ccc(Cl)cc3)C2=O)cc1,-56.7% (active)
2,CC/C(=C/c1cc(OC)ccc1O)c1ccc2cc(OC)ccc2[o+]1,45.8%
3,Nc1ncnc2c1C(c1ccccc1)c1ccc3ccccc3c1O2 (stereo not given),86.5%
4,COc1cc(C(=O)NNC(=O)c2ccccc2C(=O)O)cc(OC)c1OC,48.6%
5,O=C1/C(=C/c2ccccc2Cl)CCc2ccccc21,101%
6,COc1cc(N)ccc1Nc1c2ccccc2nc2ccccc12,92.4%
7,C=C(C)[C@@H]1CC[C@]2(C(=O)NCCCN(CCC#N)CCC#N)CC[C@]3(C)[C@H](CC[C@@H]4[C@@]5(C)CCC(=O)C(C)(C)[C@@H]5CC[C@]43C)[C@@H]12,116% and 90.6%
8,O=C(NC[C@H](O)CO)c1ccncc1Nc1ccc(I)cc1F,103%
9,COC(=O)c1c(C(=O)OC)c2ccc3c4ncccc4ccc3n2c1C(=O)c1ccc(C)cc1,79.1%
10,CCOC(=O)Oc1c(OC)cc(C(=O)O[C@@H]2C[C@@H]3CN4CCc5c([nH]c6cc(OC)ccc56)[C@H]4C[C@@H]3[C@H](C(=O)OC)[C@H]2OC)cc1OC,98.8%
11,S=c1nc(-c2ccccn2)c(-c2ccccn2)n[nH]1,108%
12,O=C(/C=C/c1ccccn1)c1ccccc1O,41.6% and 70.3%
13,N=C(N)c1ccc(S(N)(=O)=O)cc1,96.8%
14,Cc1ccc2c(C3C(C#N)=C(N)Oc4cc5ccccc5cc43)cc(=O)oc2c1 (stereo not given),30.3%
15,CCCn1c(=O)c2c(nc(-c3cccc(OCCCCl)c3)n2C)n(CCC)c1=O,23.6%
16,Clc1ccc(N/N=C(\c2ccccc2)c2ccccn2)nc1,-24.9% (active)
17,O=C(CCl)N1c2ccccc2Oc2ccc3ccccc3c21,-72.5% (active)
18,C=CCSc1n[nH]c(-c2cccs2)n1,95.6%
19,COc1ccc2[nH]cc(/C=N/Nc3nc4ccccc4s3)c2c1,40.6%
20,N#CC1=C(N)n2nc(-c3ccncc3)nc2NC1c1cccc2ccccc12 (stereo not given),76.1%
